High-throughput results: PubChem BioAssay, Buhrlage Lab, Dana-Farber Cancer Institute and Novartis Institutes for BioMedical Research (Cambridge, Mass)
USP28 block: blocks human USP28 ubiquitin-rhodamine cleavage; 47,000 compounds, 3% hits; purified USP28, Ub-rhodamine cleavage fluorescence, 30 min; inhibition, % at 25 µM; Q96RU2
OTUD3 inh: inhibitors of human OTUD3 deubiquitinase. Q5T2D3. AID 1645858. purified OTUD3, Ub-rhodamine fluorescence, 2 h. 47,000 compounds, 0.7% hits. inhibition, % at 25 µM
USP17 inh: human USP17-like deubiquitinase inhibition. AID 1645855. inhibition, % at 50 µM. purified USP17, Ub-rhodamine cleavage fluorescence, 3 h. 47,000 compounds, 6.5% hits
Target sequence (A8MUK1 whole entry, looked up): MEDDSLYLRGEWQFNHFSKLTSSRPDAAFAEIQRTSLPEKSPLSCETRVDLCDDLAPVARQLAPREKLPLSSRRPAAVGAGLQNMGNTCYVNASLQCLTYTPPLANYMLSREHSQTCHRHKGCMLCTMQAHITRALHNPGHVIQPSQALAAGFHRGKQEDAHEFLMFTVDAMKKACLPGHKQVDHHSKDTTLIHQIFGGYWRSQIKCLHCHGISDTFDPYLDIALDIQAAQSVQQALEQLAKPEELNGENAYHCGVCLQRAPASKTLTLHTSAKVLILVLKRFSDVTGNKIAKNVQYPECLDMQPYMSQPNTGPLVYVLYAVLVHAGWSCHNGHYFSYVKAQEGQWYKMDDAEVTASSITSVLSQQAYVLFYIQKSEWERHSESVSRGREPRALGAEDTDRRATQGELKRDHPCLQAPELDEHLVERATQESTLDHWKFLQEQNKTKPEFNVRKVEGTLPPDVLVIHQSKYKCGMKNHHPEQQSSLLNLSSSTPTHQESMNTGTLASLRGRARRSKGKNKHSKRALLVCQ
USP30 block: inhibitors of human USP30 deubiquitinase; inhibition, % at 25 µM; 47,000 compounds, 5.3% hits; Q70CQ3; purified USP30, Ub-rhodamine cleavage fluorescence
Of the large screens only hits and unclear results are named; the others gave an inactive call. Rows were chosen to be rich in hits. Some 11% of all compounds tested hit in one or more screens of this group. Cut-off read from the data, not from the text of the source: active = inhibition above about 30%; inactive = the rest.

O=S1(=O)CCN(CC2CCCO2)c2c(Oc3ccccc3)nc(F)c(Cl)c21 (configuration not stated)	USP17 inh 60
O=C(COC(=O)c1cc2c(s1)CCC2)c1ccc2[nH]c(=O)[nH]c2c1	USP28 block 66, OTUD3 inh 36, USP17 inh 56
O=c1[nH]c(C2CCN(S(=O)(=O)c3ccc(S(=O)(=O)NC4CCCCC4)cc3)CC2)nc2c1nnn2Cc1c(Cl)cccc1Cl	USP28 block 49, USP30 block 50
CCCN(c1ccccc1)S(=O)(=O)c1ccc2nncn2c1	none
Cc1cc(C)c(C#N)c(SCC(=O)Nc2c(C#N)cnn2-c2ccccc2)n1	USP17 inh 37.1 (no result: USP28 block, USP30 block)
Cc1ccc(Nc2nc(N3CCN(c4ccc(F)cc4)CC3)nc3c2cnn3C)cc1	USP30 block 31
Cc1ccccc1NC(=O)Cc1nc(-c2cccc3ccccc23)cs1	USP17 inh 47
CC(C)(C)c1ccc(C(=O)Nc2ccc(Oc3cccnc3)nc2)cc1	USP28 block 52.5
COc1ccc(CCC(=O)Nc2ncc(C)s2)cc1OC	USP28 block 53.8
O=C(c1nc(-c2ccc3cc[nH]c3c2)no1)N1CCN(c2ccc(Cl)cc2)CC1	none
Cc1cccc(-c2nnn3c2nc(NCC2CCCO2)c2ccccc23)c1 (configuration not stated)	USP17 inh 58, USP30 block 66
Fc1ccc(-c2noc([C@@H]3CCCN3Cc3ncc[nH]3)n2)nc1	none
COc1ccccc1-c1nc(SCc2ccccn2)n[nH]1	none
COc1ccc(NC(=O)Cn2c(CS(=O)(=O)c3ccc(C)cc3)nc3ccccc32)cc1	USP30 block 50.7
O=C(c1ccc2c(c1)OCCCO2)N1CCN2C[C@@H](CO)[C@H](c3ccccc3)[C@H]2C1	none
O=C(CCCn1c(=O)c2cc(Cl)ccc2n(CC(=O)Nc2cccc(F)c2)c1=O)NCc1ccco1	none
O=C(Cn1c(=O)n(Cc2ccncc2)c(=O)c2ncccc21)Nc1ccccc1	none
Cc1cccc(CN2C(=O)c3ccccc3Sc3ccc(C(=O)N4CCC5(CC4)OCCO5)cc32)c1	none
CC(=O)Nc1ccc([C@H]2OCC(=O)N(C3CCOCC3)[C@@H]2CO)cc1	USP30 block 51
CC(=O)Nc1ccc(S(=O)(=O)N2CCC(C(=O)NCCc3ccc(Cl)cc3)CC2)cc1	USP30 block 34
O=S(Cc1cc(Sc2ccccc2)nc(-c2ccccc2)n1)c1ccccc1 (configuration not stated)	USP30 block 34.3
c1ccc(CSc2ccc3nnc(-c4cccnc4)n3n2)nc1	none
O=C1c2ccccc2C2(CCCC2)C(=O)N1Cc1ccccc1	USP17 inh 33.2
Cc1[nH]ncc1CN1CCOC(c2cccc(N)n2)C1 (configuration not stated)	none
COc1cc(NC(=O)Cn2nc(C(C)C)c(-c3cc(C)no3)cc2=O)cc(OC)c1	USP28 block 38.2, USP17 inh 30.7, USP30 block 32.0
O=c1[nH]c2ccc(S(=O)(=O)N3CCN(Cc4ccccc4)CC3)cc2[nH]1	none
O=C(Cn1c(=O)n(Cc2ccc3c(c2)OCO3)c(=O)c2ncccc21)c1ccccc1	USP30 block 53.8
CCOc1ccc(CCNC(=O)CCC(=O)Nc2ccc3nc(N4CCN(C)CC4)cc(C)c3c2)cc1OCC	USP30 block 54.3
COc1ccc(C(=O)COC(=O)c2ccccc2NS(=O)(=O)c2ccc(O)c([N+](=O)[O-])c2)cc1	USP28 block 59.6, OTUD3 inh 36.1, USP17 inh 73.6, USP30 block 47.2
O=C1C=C[C@]23Oc4ccc(O)c5c4[C@](Oc4cccc1c42)(O3)C1OC1[C@@H]5O (some centres not stated)	USP17 inh 44.8
COc1ccc(C(=O)NC2CCN(c3nnc4ccccn34)CC2)cc1F	none
O=c1ccc(-c2noc(/C=C/c3ccc4c(c3)OCO4)n2)c[nH]1	USP17 inh 47.1
Cc1cc(=O)oc2cc(OC(=O)C3CCN(C(=O)c4ccc(Cl)cc4)CC3)ccc12	USP30 block 50
CC(C)Cn1c(=O)c2sccc2n2c(CCC(=O)NCCc3ccccc3)nnc12	none
O=C(NC1CCOCC1)N1CC[C@@H]2[C@H](C1)CN2C(=O)c1ccccc1	none
Cc1cccc(-n2c(=O)[nH]c3c(c2=O)C(C)(C)Cc2ccccc2-3)c1	none
CSc1ccccc1C(=O)Nc1c(C(N)=O)oc2ccccc12	USP28 block 30.0
CCOc1ccc(N(CC(=O)NC2CCCCC2)C(=O)CCC(=O)Nc2ccccn2)cc1	none
O=S1(=O)NC(=NCCc2ccc(Cl)cc2)c2ccccc21	USP17 inh 35
Cc1ccc(-n2ncc(C(=O)NCc3cccnc3)c2C2CCNCC2)cc1	none
Cc1noc(C)c1S(=O)(=O)Nc1ccc(C(=O)Nc2ccc3c(c2)OCCO3)cc1	USP28 block 85
O=C(c1ccc(F)cc1Cl)N1CCN(C(=O)c2cnn3ccccc23)CC1	none
COc1ccc2cc(CNCCN3CCOCC3)c(=O)[nH]c2c1	none
COc1ccc(OCCn2c(C3CC(=O)N(C)C3)nc3ccccc32)cc1 (configuration not stated)	none
CC1(O)CC(=O)c2c(cc3cc(O)cc(O)c3c2O)C1 (configuration not stated)	USP28 block 68, OTUD3 inh 75, USP17 inh 77
O=C(CCSCc1ccccc1F)N1CCN(c2cccc(Cl)c2)CC1	none
Cc1ccc(NC(=O)CSc2nc3ncc(Br)cc3[nH]2)cc1C	USP17 inh 60 (no result: USP28 block, USP30 block)
COc1ccc2[nH]c3c(c2c1)CCN1C(=O)CN(Cc2ccco2)C(=O)[C@]31C	none
O=C(c1ccc2occc2c1)N1CCC(S(=O)(=O)c2ccc(-c3ccco3)cc2)CC1	USP17 inh 52.6
CCC(Cc1ccccc1)NC(=O)c1nnc(Cc2ccccc2Cl)o1 (configuration not stated)	none
Cn1nccc1-c1nccnc1CC1CCCN(S(C)(=O)=O)C1 (configuration not stated)	none
O=[N+]([O-])c1ccccc1C(c1c[nH]c2ccccc12)c1c[nH]c2ccccc12	USP17 inh 53.8
NS(=O)(=O)c1ccc(CNC(=O)c2cn3cc(Cl)ccc3n2)cc1	none
O=c1c2cnc(N3CCN(c4ccccc4)CC3)nc2ccn1Cc1ccccn1	none
CCOc1nc(-c2ccccc2)ccc1-c1noc(C2CCCCC2)n1	none
CCCC(=O)N1CC(C(=O)Nc2ccc(F)cc2)C2(CCOCC2)C1 (configuration not stated)	none
COc1cccc(-c2nnc(NC(=O)C(c3ccccc3)c3ccccc3)o2)c1	none
CCN1C[C@H]2C[C@H](C(=O)Nc3ccc4c(c3)OCO4)[C@@H](C1)O2	none
Cc1ccccc1C(=O)Nc1ccc(Oc2ccc(C(C)(C)C)cc2)nc1	none
COc1ccc(C(C)=O)cc1CC(=O)Nc1nc2ccccc2[nH]1	USP17 inh 59.2
O=C(NCCc1c[nH]c2ccccc12)c1cc2sccc2n1Cc1ccccc1	USP17 inh 44
Cc1ccc(-n2c(Cc3cccn3C)nnc2SCC(=O)N2CCCC2)cc1	none
